# Data from PubChem BioAssay (NCATS).
# Inconclusive results are not listed. A call without a number means that no potency is given here. The source made the active and inactive calls. Calls follow the shape of the dose curve; as a rule, active = well fitted cell-killing curve with a large enough effect; inconclusive = small, poorly fitted or top-dose-only effect, or effect the other way; inactive = no such curve, though single readings can be large or run the other way.
# Assay: qHTS of pediatric cancer cell lines to identify multiple opportunities for drug repurposing: Confirmatory screen for NB-EBc1 cells (AID 1347115);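 also: cells exposed to compound for 48 h before the viability read; nearly all actives have a fitted effect of over 45% in size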
# Details: NB-EBc1 neuroblastoma cells, viability (cytotoxicity); series mostly up to 45.9 µM
# Description: Drug repurposing or repositioning has been offered as a strategy for drug development in oncology programs. This approach has special potential for childhood cancers and other rare or orphan diseases, where the expected return on new drug development has been a disincentive to pharmaceuticals.
# In this project we exploit the poly-pharmacology of drugs to discover new indications via phenotypic screening of a panel of 19 well-characterized cell lines derived from solid tumors seen in children and adolescents. The goal is to identify approved drugs with previously unrecognized anticancer properties that has the potential to reveal new mechanisms and biological processes involved in carcinogenesis or drug resistance. We employed a titration-based paradigm (quantitative high-throughput screening or qHTS), where all compounds were tested at multiple concentrations for their effect on cell viability. Concentration-response curves (CRCs) were derived directly from the primary screen, and both potency and efficacy values were used to identify compounds with robust bioactivity profiles. We screened the NIH Chemical Genomics Center (NCGC) Pharmaceutical Collection (NPC) and Mechanism Interrogation Plate (MIPE) small molecule collections of approved and investigational compounds against these cell lines; and measured metabolically active cells after 48 hours of compound treatment as a proxy for cell viability.
# Assay Submitter: Nathalia J. Martinez, National Center for Advancing Translational Sciences, National Institutes of Health, Rockville, MD, USA; email: natalia.martinez@nih.gov
# [1] Shen, M et al. Quantitative high-throughput phenotypic screening of pediatric cancer cell lines identifies multiple opportunities for drug repurposing. Oncotarget 2017 Dec 19;9(4):4758-4772. PMID 29435139.
# The cells were obtained from University of North Carolina (UNC), Pediatric Preclinical Testing Program (PPT), and Coriell Institute (CI).
# qHTS cell viability assay:
# Cells were assayed in growth media at a density of 500-1,000 cells/well. Five microliters of cells were dispensed into 1,536-well, white, solid-bottom, TC-treated plates (Greiner Bio One) using a multidrop dispenser and incubated at 37 degrees C, 5% CO2, under a humidified atmosphere for 5 hours. Twenty-three nanoliters of compounds and controls (neutral control DMSO or positive control bortezomib at final concentration of 2.3 µM) were subsequently transferred by Kalypsys pintool. For primary screens, the MIPE collection was tested at 11-point dilutions (final concentrations range from 0.78 nM to 46 µM) and the NPC collection at 8-point dilutions (final concentrations range from 0.59 nM to 46 µM). Compounds tested in follow-up screens were assayed at 11-point dilutions. Cells were incubated for 48 hours, followed by addition of 3 µL of CellTiter-Glo (Promega). After a 15 min incubation at room temperature, samples were analyzed for luminescence intensity using a ViewLux High-throughput CCD imager equipped with clear filters.
# Potency is read from the fitted curve at half-maximal effect.
row,SMILES,Potency
1,CCCCCCCCCCCC1=C(O)C(=O)C=C(O)C1=O,inactive
2,COc1cccc(-c2cc(=O)c3ccccc3o2)c1N,inactive
3,O=c1[nH]cnc2c1ncn2[C@H]1CC[C@@H](CO)O1,inactive
4,NS(=O)(=O)c1cccc2c1C(=O)c1cccc(O)c1C2=O,inactive
5,Oc1ccc(C2CCN(c3ccnc4ccccc34)CC2)cc1O,14.7 µM (active)
6,Cc1cc(OCCCc2c(C(=O)O)n(Cc3cccnc3)c3c(-c4c(COc5ccc(N6CCN([S+](C)(=O)[O-])CC6)cc5)nn(C)c4C)cccc23)cc(C)c1Cl,inactive
7,CO[C@H]1C(=O)[C@]2(C)[C@@H](OC)C[C@H]3OC[C@@]3(OC(C)=O)[C@H]2[C@H](OC(=O)c2ccccc2)[C@]2(O)C[C@H](OC(=O)[C@H](O)[C@@H](NC(=O)OC(C)(C)C)c3ccccc3)C(C)=C1C2(C)C,inactive
8,Nc1ncnc2c1ncn2[C@@H]1O[C@@H](CO)[C@H](O)[C@H]1O,inactive
9,COc1cc(N2CCC(N3CCN(C)CC3)CC2)ccc1Nc1ncc(Cl)c(Nc2ccccc2S(=O)(=O)C(C)C)n1,14.7 µM (active)
10,C=C1C(=O)[C@@]23C(CC[C@@H]1[C@H]2O)[C@@]12CO[C@]3(O)[C@@H](O)[C@@H]1C(C)(C)CC[C@@H]2O (some centres not stated),8.27 µM (active)
11,CN[C@@H](C)C(=O)N[C@H]1CN(C(=O)CC(C)C)CC[C@H]2CC[C@@H](C(=O)NC(c3ccccc3)c3ccccc3)N2C1=O,inactive
12,CC(=O)Oc1cc2c(s1)CCN(C(C(=O)C1CC1)c1ccccc1F)C2 (configuration not stated),inactive
13,CN(C)C1CCN(C(=O)c2ccc(NC(=O)Nc3nc(N4CCOCC4)nc(N4CCOCC4)n3)cc2)CC1,16.5 µM (active)
14,CNC1CCC(N(Cc2cccc(-c3ccncc3)c2)C(=O)c2sc3c(F)ccc(F)c3c2Cl)CC1 (configuration not stated),inactive
15,CC=C(C)C(=O)O[C@H]1C(C)=C[C@]23C(=O)[C@@H](C=C(CO)[C@@H](O)[C@]12O)[C@H]1[C@@H](C[C@H]3C)C1(C)C,inactive
16,OC[C@H]1O[C@@H](n2cnc3c2NC=NC[C@@H]3O)C[C@H]1O,inactive
17,N[C@@]1(C(=O)O)CS(=O)(=O)[C@H]2[C@H](C(=O)O)[C@H]21,inactive
18,COc1ccc(-c2coc3cc(O)cc(O)c3c2=O)cc1,inactive
19,O=C1c2ccccc2-[n+]2ccc3c([nH]c4ccccc43)c21,2.61 µM (active)

row,SMILES,Potency
1,Cc1[nH]c(C=C2C(=O)Nc3ccc(S(=O)(=O)Cc4c(Cl)cccc4Cl)cc32)c(C)c1C(=O)N1CCC[C@H]1CN1CCCC1,inactive
2,CO[C@H]1C[C@@H]2CC[C@@H](C)[C@@](O)(O2)C(=O)C(=O)N2CCCC[C@@H]2C(=O)O[C@H]([C@H](C)C[C@@H]2CC[C@H](OCCO)[C@H](OC)C2)CC(=O)[C@H](C)C=C(C)[C@@H](O)[C@@H](OC)C(=O)[C@H](C)C[C@H](C)C=CC=CC=C1C,inactive
3,O=C(O)c1ccc(-c2c[nH]c3ncc(-c4ccccc4)cc23)cc1C1CCCC1,inactive
4,CC(=NNC(=S)N1CCC1)c1ccccn1,inactive
5,O=C(O)CCC1CCC(c2cc(F)ccc2F)(S(=O)(=O)c2ccc(Cl)cc2)CC1 (configuration not stated),inactive
6,CC[C@@H]1C=C(C)C[C@H](C)C[C@H](OC)[C@H]2O[C@@](O)(C(=O)C(=O)N3CCCC[C@@H]3C(=O)O[C@H](C(C)=C[C@@H]3CC[C@H](Cl)[C@H](OC)C3)[C@H](C)[C@@H](O)CC1=O)[C@H](C)C[C@H]2OC,23.3 µM (active)
7,O=C1C(Cl)=C(NCCN2CCOCC2)C(=O)c2ncccc21,5.85 µM (active)
8,COc1ncc(-c2ccc3nccc(-c4ccnnc4)c3c2)cc1NS(=O)(=O)c1ccc(F)cc1F,8.27 µM (active)
9,CC(C)(C(=O)NCC(F)(F)C(F)(F)F)C(=O)N[C@@H]1C(=O)Nc2ccccc2-c2ccccc21,inactive
10,CC1(C)S[C@H]2[C@H](NC(=O)[C@@H](N)c3ccc(O)cc3)C(=O)N2[C@@H]1C(=O)O,inactive
11,CC1(C)CCC[C@@]2(C)[C@@H]1CC[C@@]1(C)OC(=O)C[C@H]21,inactive
12,Cc1nnc(C(C)C)n1C1C[C@H]2CC[C@@H](C1)N2CC[C@H](NC(=O)C1CCC(F)(F)CC1)c1ccccc1 (some centres not stated),7.37 µM (active)
13,NC1=N[C@@]2(c3cc(NC(=O)c4ccc(F)cn4)ccc3F)COC[C@@H]2CS1,inactive
14,O=C1NC(=O)C(=Cc2ccc3c(c2)OC(F)(F)O3)S1,inactive
15,CC(=O)Nc1ccc([C@H](C)C(=O)Nc2ncc(C(C)C)s2)cc1,inactive
16,CC(=O)O[C@]1(C(C)=O)CC[C@@H]2[C@@H]3C[C@H](C)C4=CC(=O)CC[C@]4(C)[C@H]3CC[C@@]21C,inactive
17,CC[C@]1(O)C[C@@H]2CN(CCc3c([nH]c4ccccc34)[C@@](C(=O)OC)(c3cc4c(cc3OC)N(C=O)[C@@H]3C45CCN4CC=C[C@](CC)([C@H]45)[C@@H](OC(C)=O)[C@]3(O)C(=O)OC)C2)C1 (some centres not stated),inactive
18,CCc1ccc(OCc2ccccc2C(=O)Nc2ccc3nc(C)cc(N)c3c2)cc1,8.27 µM (active)
